20 molecules from PubChem BioAssay (NCI) can be followed below.

The structures appear in SMILES notation. About 79,000 compounds went through this panel and 15% of them were active in at least one assay; those are over-represented in the sample as a whole. A number with no mark means an inactive call. Calls of active or inactive are those of the source. No stated cut-off is given here; in the data, active means growth inhibition above about 70%; inactive means the rest.

Experiment [1] is described as follows: NCI Yeast Anticancer Drug Screen. Data for the rad50 strain (AID 155).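 Further: 0% = growth of vehicle-only cultures of the same strain.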 The conditions noted are these: S. cerevisiae rad50 strain growth inhibition; at 50.0 µM; stronger effect = higher value. The essentials:
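DNA repair mutant yeast, compound exposure, growth read-out; inhibition is taken relative to vehicle.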

The nature of experiment [2]: NCI Yeast Anticancer Drug Screen. Data for the mec2-1 strain (AID 157). The conditions noted are these: S. cerevisiae mec2-1 strain, at 50.0 µM, stronger effect = higher value. In outline:
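Vehicle-treated cultures served as reference for growth inhibition of compound-exposed mec2-1 yeast.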

A short description of experiment [3]: NCI Yeast Anticancer Drug Screen. Data for the sgs1 mgt1 strain (AID 161).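 Further: 0% = growth of cultures given vehicle only.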 As to conditions: S. cerevisiae sgs1 mgt1 strain, at 50.0 µM, stronger effect = higher value. In outline: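 Test agents were incubated with a DNA-repair-mutant yeast strain. Growth was then read and compared against vehicle-treated controls.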
Experiment [4] in a line: NCI Yeast Anticancer Drug Screen. Data for the cln2 rad14 strain (AID 165).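 Further: 0% = growth equal to vehicle treated cultures.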 The conditions noted are these: S. cerevisiae cln2 rad14 strain, at 50.0 µM, stronger effect = higher value. In outline: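 Each compound was tested on cln2 rad14 yeast. Inhibition of growth was calculated against vehicle-exposed controls.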
Experiment [5] in a line: NCI Yeast Anticancer Drug Screen. Data for the bub3 strain (AID 167). The conditions noted are these: S. cerevisiae bub3 mutant strain, at 50.0 µM, stronger effect = higher value. In outline:
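In this screen, a yeast mutant lacking normal mitotic checkpoint function is challenged with compound. Relative growth versus vehicle gives the inhibition value.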

Experiment [6] in a line: NCI Yeast Anticancer Drug Screen. Data for the mlh1 rad18 strain (AID 175). As to conditions: S. cerevisiae mlh1 rad18 strain growth inhibition; at 50.0 µM; stronger effect = higher value. In outline: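 Vehicle-treated cultures served as the reference for growth inhibition in a yeast strain carrying DNA damage repair alterations exposed to each compound.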

For the molecule `CCOC(=O)c1c(C)c2c(n1C)CC/C(=C/NCCc1ccccc1)C2=O`, the growth inhibition is 93% (active) in experiment [1]; 79% (active) in experiment [2]; 86.4% (active) in experiment [3]; 29.8% in experiment [4]; 90.5% (active) in experiment [5]; 93.3% (active) in experiment [6].

For the molecule `Cc1cccc(NC(=S)Nc2ccc(-c3ccc(NC(=S)Nc4cccc(C)c4)cc3)cc2)c1`, the growth inhibition in experiment [1] was -0.2%; in experiment [2], 22.6%; in experiment [3], 29.9%; in experiment [4], 0.15%; in experiment [5], 16.2%; in experiment [6], 34.7%.

As to `Nc1ncnc2c1cnn2Cc1ccccc1`, the growth inhibition in experiment [1] was 4.9%; in experiment [2], -7.3%; in experiment [3], 4.65%; in experiment [4] it was -3.75%; in experiment [5] it was 21.2%; in experiment [6], 2.35%.

As for `CCOC(=O)c1c(NCc2ccccc2)n(-c2ccccc2)c(=S)n(-c2ccccc2)c1=O`, the growth inhibition in experiment [1] is 17.1%; in experiment [2], -6.8%; in experiment [3], 0.6%; in experiment [4], 32.1%; in experiment [5], 14.8%; in experiment [6] it was 53%.

Consider `O=c1cc(-c2ccc3c(c2)OCO3)oc2ccccc12`, for which the growth inhibition in experiment [1] was 20.4%; in experiment [2], 1.8%; in experiment [3], 6%; in experiment [4], -2.35%; in experiment [5] it was -5.25%; in experiment [6], -3.8%.

Turning to `Nc1cccc(/C=C(/C(=O)O)c2ccc(Cl)cc2)c1`, the growth inhibition in experiment [1] is 3.4%; in experiment [2], -4.45%; in experiment [3] it was -7.3%; in experiment [4], -38.9%; in experiment [5], -15.6%; in experiment [6], 0.15%.

`Cc1ccc(C(=O)NNC(=O)c2ccc3ccccc3c2)cc1`: the growth inhibition in experiment [1] was -15.4%; in experiment [2] it was -19.4%; in experiment [3], 7%; in experiment [4], 10.2%; in experiment [5], -16.6%; in experiment [6], -12.9%.

Regarding `Cc1csc(NC(=O)C2C3CCC(O3)C2C(=O)O)n1` (stereo not given), the growth inhibition in experiment [1] was 22.1%; in experiment [2] it was -11.2%; in experiment [3], -6.5%; in experiment [4], 10.4%; in experiment [5], -4.95%; in experiment [6], -12.6%.

As to `COC(=O)N1CCC(Sc2ccccc2)C2(CCSc3ccccc3)CCC=C12` (stereo not given), the growth inhibition was -2.2% in experiment [1]; -2.95% in experiment [2]; 5% in experiment [3]; -28.1% in experiment [4]; -27.6% in experiment [5]; -12.6% in experiment [6].

As for `Cc1c([N+](=O)[O-])cc(C(=O)O)cc1[N+](=O)[O-]`, the growth inhibition in experiment [1] was 35.6%; in experiment [2], -0.15%; in experiment [3], 16.4%; in experiment [4] it was -7.4%; in experiment [5], 2.55%; in experiment [6], 27.9%.

As to `Clc1ccc2nc(/C=C/c3ccccc3)cnc2c1`, the growth inhibition in experiment [1] was 14.6%; in experiment [2], 11.2%; in experiment [3] it was 13.3%; in experiment [4], 8.9%; in experiment [5] it was 14.1%; in experiment [6], 22.5%.

Regarding `[N-]=[N+]=Nc1ccccc1Oc1ccccc1`, the growth inhibition is 9.85% in experiment [1]; -18.1% in experiment [2]; 5.15% in experiment [3]; 17.7% in experiment [4]; -16.6% in experiment [5]; 10.5% in experiment [6].

`CC(c1ccccc1)C(C)(C)O` (stereo not given): the growth inhibition is 10.2% in experiment [1]; -8.25% in experiment [2]; 27% in experiment [3]; 20.3% in experiment [4]; -14.5% in experiment [5]; -4.95% in experiment [6].

In the case of `CCCCCC/C=C\CCCCCCCCCC1=CC(=O)C=C(OC)C1=O`, the growth inhibition was -1.35% in experiment [1]; -10.2% in experiment [2]; -19% in experiment [3]; -83.8% in experiment [4]; -31.4% in experiment [5]; -11.7% in experiment [6].

Take `CC(C)(C)c1ccc(-n2c3nc(=O)n(-c4ccccc4CO)c(=O)c-3cc3ccccc32)cc1`: the growth inhibition in experiment [1] is -9.75%; in experiment [2] it was -12.8%; in experiment [3], -9.5%; in experiment [4], -11.6%; in experiment [5], -0.95%; in experiment [6] it was 4.95%.

For the molecule `CCn1cc(C(=O)O)c(=O)c2ccc(-c3cn[nH]c3C)nc21`, the growth inhibition was 44.5% in experiment [1]; 34.1% in experiment [2]; 34.6% in experiment [3]; 4.45% in experiment [4]; 12.2% in experiment [5]; 29.9% in experiment [6].

As to `Cc1nc(-c2ccccc2)ncc1C(O)CN1CCOCC1` (stereo not given), the growth inhibition in experiment [1] was 12.8%; in experiment [2], 11.2%; in experiment [3], 17.4%; in experiment [4], 13.7%; in experiment [5], -23%; in experiment [6], 6.95%.

Take `O=C1CC2CCC(C1)S2=O` (stereo not given): the growth inhibition is 19.6% in experiment [1]; -10.5% in experiment [2]; 17.5% in experiment [3]; 23% in experiment [4]; 12.8% in experiment [5]; 18.5% in experiment [6].

Regarding `CCOC(=O)CCC(NC(=O)c1ccc(NCc2ccc3nc(-c4ccccc4)c(Cl)nc3c2)cc1)C(=O)OCC` (stereo not given), the growth inhibition in experiment [1] is 29.7%; in experiment [2] it was -3.85%; in experiment [3] it was -5.3%; in experiment [4], -5.6%; in experiment [5] it was 1.7%; in experiment [6] it was 4.3%.

Consider `COCCN(CCOC)C1C2=C(CCCC2)OS(=O)(=O)C1c1ccccc1` (stereo not given), for which the growth inhibition in experiment [1] was 26.9%; in experiment [2], -4.75%; in experiment [3], 6.45%; in experiment [4], 12.9%; in experiment [5] it was 3.2%; in experiment [6], 0.05%.
